According to PubChem BioAssay (NCI):
About 83,000 compounds went through this panel and 20% of them were active in at least one assay; those are over-represented in the sample as a whole.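 48-hour exposure, single concentration, 96-well plates; percent growth endpoint where 0 means no net growth. Active: below 10.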 Unmarked numbers belong to inactive results. The source made the active and inactive calls.

These compounds were tested on HL-60(TB) leukemia (assay: NCI-60 one-dose screen, 48 h (100 = growth as untreated, 0 = no growth, -100 = all killed)). Conditions: 10 µM unless noted.

SMILES | growth
CC[N+](CC)(CCCC(C)[N+]1(Cc2ccccc2)C(C)=CC=C1C)Cc1ccccc1 (stereo not given) | 37.1%
CCOC(=O)n1ccn(C)c1=S | 101%
COc1ccc(OC)c(Cn2cc3c(c2-c2ccccc2)CCc2cnoc2-3)c1 | 32.2%
COc1ccc(C/C(C)=C(/c2ccc(OCCN3CCCCCC3)cc2)c2ccc(OC(=O)NCc3ccccc3)cc2)cc1 | 45%
CN1CCN(c2ccc(-c3ccc4ncc(C#N)c(Nc5ccc(F)c(Cl)c5)c4c3)cn2)CC1 | 38.1%
Cn1c(N)c(N=Nc2ccc(S(=O)(=O)Nc3nccs3)cc2)c(=O)n(C)c1=O | 94.6%
O=C(CC(CC(=O)c1ccccc1)c1ccccn1)c1ccccc1 | 104%
C(=C\c1nccc2c1[nH]c1ccccc12)/c1ccccc1 | 55.5%
O=C(NC1CCCCCC1)c1ccc2c(=O)n3c(nc2c1)CCCCC3 | 144%
Nc1ncnc2c1N=C(c1ccc(Cl)cc1)CC(c1ccc3c(c1)OCO3)N2 (stereo not given) | 90.7%
CN(C)CCCCNc1ccc(NCCCCN(C)C)c2c1C(=O)c1c(O)ccc(O)c1C2=O | 24.6%
CCOC(=O)/C(=C\c1ccc2ccccc2c1)P(=O)(OCC)OCC | 8.83% (active)
Cc1ccc(-n2c(-c3ccccc3)c(-c3ccccc3)c3c(SCC(=O)n4[nH]c(N)cc4=O)ncnc32)cc1 | 102%
CCN(CC)CCCC(C)Nc1ccnc2c(OC)cccc12 (stereo not given) | 52.6%
COc1cc(/C=C/C(=O)c2ccc(F)cc2)ccc1OCCCCOc1cc2c(cc1OC)C(=O)N1CCCC1C=N2 (stereo not given) | -32.6% (active)
OCC1OC(n2ccc3c2ncn2ncnc32)C(O)C1O (stereo not given) | -14.4% (active)
COC(=O)C1=C(C(=O)Nc2cccnc2)C2OC1(C(Cc1ccccc1)Oc1ccccc1)C1OC21 (stereo not given) | -56.2% (active)
CCCCn1c(-c2ccc(C(=O)O/N=C(\N)c3ccc4c(c3)OCO4)cc2)nc(-c2ccccc2)c1-c1ccccc1 | -52.4% (active)
O=C1C=CC(=CC=C2C=CN(CCCCCCCCCCCO)C=C2)C=C1 | 4.05% (active)
Cc1cccc(/C=C2\CN(C(=O)OC(C)(C)C)C/C(=C\c3cccc(C)c3)C2=O)c1 | 90.2%

SMILES | growth
Fc1cc(-c2nnc3n2NC(=Nc2ccc(Cl)cc2)CS3)c(Cl)cc1Cl | 94.1%
CC1=C(O)C(=O)C(C(C#N)(C#N)C(C#N)C#N)C1 (stereo not given) | 91.7%
COc1cc(C(=O)/C=C/c2c(C)n([O-])c3ccc(Cl)cc3[n+]2=O)cc(OC)c1OC | -59.5% (active)
O=[N+]([O-])c1ccc(Oc2ccccc2Cl)c([N+](=O)[O-])c1 | -1.82% (active)
CCN(CC)CCCC(C)Nc1c2ccc(Cl)cc2nc2ccc(OC)cc12 (stereo not given) | 55.3%
COc1cc(/C=C/C(=O)c2ccc(NC(=O)CN3CCN(c4cc5c(cc4F)c(=O)c(C(=O)O)cn5C4CC4)CC3)cc2)cc(OC)c1OC | -33.7% (active)
CCOC(=O)NN1CC(O)=C(c2nc(-c3ccc(Br)cc3)cs2)C1=N | 98.8%
O=c1c2cccc(Cl)c2sc2c(NCCCNCCO)nc3ccccc3c12 | -17.8% (active)
COc1ccc(/C=C/C(=O)c2ccc(NC(=O)c3cc4cc5ccccc5nc4s3)cc2)cc1OC | 92.5%
CCCCSc1ncnc2c1ncn2C1CCCCO1 (stereo not given) | 90.4%
COc1ccc(/C(C)=C(\c2ccc(Cl)cc2)c2ccc(OCCN3CCCCCC3)cc2)cc1 | 25.8%
CCOC(=O)Sc1ncnc2nc[nH]c12 | 2.99% (active)
COc1ccc2nc3ccccc3c(NCc3ccccc3)c2c1 | 8.18% (active)
CN(C)c1ccc(/C=C/c2ccnc3ccccc23)cc1 | 12.6%
CCCCCCCCCCCCOC(=O)/C=C\C(=O)NC(N)=O | 52.3%
CCCc1cc(C(N)=S)ccn1 | 103%
Cc1cc(C)c2nc3nc(C)cc(C)c3c(N)c2c1 | 45.8%
O=C(N=Nc1c(O)[nH]c2ccccc12)c1oc2ccccc2c1CN1CCN(c2ccccc2)CC1 | 49.8%
O=C1OCC2=C1C(c1cccc(C(F)(F)F)c1)c1cc3c(cc1N2CCO)OCCO3 (stereo not given) | -29.5% (active)
Cc1cc(C)c2c(N)c3cccc(C)c3nc2n1 | -19.1% (active)
